PLK1 PBD inh: inhibitors of human PLK1 polo-box domain binding. P53350. Plk1 PBD binding of FITC phosphopeptide, fluorescence polarization. Potency, µM, hits mostly inhibitors. actives 2.8% (n = 360,000); further: series mostly up to about 57 µM; nearly all actives have a fitted effect of over 65% in size
BAZ2B inh: BAZ2B (human) inhibition; actives 4.4% (n = 360,000); AlphaScreen BAZ2B-H3K14Ac peptide displacement; Q9UIF8; Potency, µM (series often up to 114 µM), hits mostly inhibitors; further: nearly all actives have a fitted effect of over 60% in size
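Complex of BAZ2B and biotin-H3K14Ac (50 nM apiece) forms over 30 min at RT, then faces library compounds up to 110 uM for another 30 min; AlphaScreen beads added, 20 min dark incubation, luminescence read.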
HP1b chromo inh: inhibitors of HP1-beta chromodomain binding to methylated histone tails. P83916. AlphaScreen HP1-beta / biotin-H3K9me3 peptide binding. Potency, µM (series often up to 114 µM), usual class: inhibitors. actives 0.56% (n = 390,000); further: nearly all actives have a fitted effect of over 70% in size
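HP1-beta protein (50 nM final) preincubated 30 min at room temperature with biotinylated H3(1-18)K9me3 peptide (50 nM) in PBS pH 7.4, 0.01% Tween-20, then compound added for 30 min. AlphaScreen streptavidin donor/nickel chelate acceptor beads (10 ug/mL final), 30 min dark, luminescence read.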
PI5P4Ka inh: PI5P4K alpha (human) kinase inhibition. P48426. actives 1.2% (n = 330,000). max response, %. PI5P4Kalpha enzyme, ADP-Glo luminescence, 60 min; hits give low values. AID 652105; active means max response of -50% or lower; inconclusive means between -30% and -50%; inactive means -30% or higher; further: value at the top dose of about 77 µM
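Controls without substrate or without enzyme flank wells where PI5P4Kalpha converts substrate using 5 microM ATP (final). Incubation lasts 60 minutes at room temperature; ADP formed is read by ADP-Glo luminescence.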
GCN5L2 inh: GCN5L2 (KAT2A) acetyltransferase inhibition. GCN5L2 HAT assay, ThioGlo1 CoA-SH fluorescence. Potency, µM (doses to about 58.9 µM), actives largely listed as inhibitors. actives 0.21% (n = 390,000)
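ThioGlo1-coupled HAT assay: 20nM GCN5L2, 70uM acetyl-CoA, 75uM H3(1-25) peptide, pH 7.5. Fluorescence read at 340/540nm at start and after 20 min at room temperature.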
JMJD2A Tudor inh: blocks the human JMJD2A Tudor domain | O75164 | AlphaScreen JMJD2A-Tudor / H3K4me3 peptide binding | Potency, µM (highest dose often 114 µM), actives largely listed as inhibitors | actives 4.4% (n = 390,000); further: nearly all actives have a fitted effect of over 50% in size
Target sequence (O75164 whole entry, looked up, the tested form may be a part): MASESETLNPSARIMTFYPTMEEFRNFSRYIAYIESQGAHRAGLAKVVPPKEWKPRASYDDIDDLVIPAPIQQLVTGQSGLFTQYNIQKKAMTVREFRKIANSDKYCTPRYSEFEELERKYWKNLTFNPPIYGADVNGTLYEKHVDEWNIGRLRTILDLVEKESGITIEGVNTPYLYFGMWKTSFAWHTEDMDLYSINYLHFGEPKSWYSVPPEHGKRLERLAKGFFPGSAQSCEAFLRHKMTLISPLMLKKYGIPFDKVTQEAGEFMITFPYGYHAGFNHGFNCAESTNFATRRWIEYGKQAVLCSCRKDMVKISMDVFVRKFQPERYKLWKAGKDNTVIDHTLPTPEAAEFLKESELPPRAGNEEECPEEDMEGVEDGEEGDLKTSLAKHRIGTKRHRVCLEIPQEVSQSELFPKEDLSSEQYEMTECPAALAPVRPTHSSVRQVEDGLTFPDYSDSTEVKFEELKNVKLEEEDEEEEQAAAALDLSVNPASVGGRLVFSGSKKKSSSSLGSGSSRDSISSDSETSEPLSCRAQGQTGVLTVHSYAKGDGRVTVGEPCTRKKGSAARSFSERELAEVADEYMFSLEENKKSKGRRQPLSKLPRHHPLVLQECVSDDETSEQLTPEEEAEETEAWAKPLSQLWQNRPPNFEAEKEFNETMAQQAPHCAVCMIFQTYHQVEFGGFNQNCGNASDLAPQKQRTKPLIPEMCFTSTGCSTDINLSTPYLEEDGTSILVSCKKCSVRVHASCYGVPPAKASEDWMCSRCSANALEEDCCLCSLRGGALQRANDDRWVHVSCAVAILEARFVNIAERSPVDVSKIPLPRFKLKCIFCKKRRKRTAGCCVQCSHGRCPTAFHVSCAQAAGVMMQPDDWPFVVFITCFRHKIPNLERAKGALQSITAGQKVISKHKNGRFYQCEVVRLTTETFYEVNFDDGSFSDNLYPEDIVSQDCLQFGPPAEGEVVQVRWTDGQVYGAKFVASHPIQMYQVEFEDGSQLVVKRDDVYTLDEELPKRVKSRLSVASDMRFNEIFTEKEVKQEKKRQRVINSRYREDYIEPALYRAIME
A number is an active result; - = inactive; ? = inconclusive; . = no result shown; [ ] = dose if it differs, or a comment. The list is not random: actives were taken first. Their share in the collection is about 7%. Unless noted, the call rests on the fitted dose curve; in most records, active means well fitted curve in the direction sought with a large enough effect; inconclusive means small, poorly fitted or top-dose-only effect, or another doubt; inactive means no such curve, though single readings can be large; an effect the other way counts as inactive or inconclusive.

SMILES	PLK1 PBD inh	BAZ2B inh	HP1b chromo inh	PI5P4Ka inh	GCN5L2 inh	JMJD2A Tudor inh
CC(C)N(C(=O)Nc1ccc2nsnc2c1)C(C)C	13µM	-	-	?	-	79µM
NC(=O)c1cc(S(=O)(=O)N2CCOCC2)ccc1Sc1ccccc1N	15µM	-	-	-	-	-
Cc1ccc(S(=O)(=O)N(C)C)cc1NC(=O)COC(=O)Cc1ccc(Br)cc1	18.9µM	.	-	-	-	?
Cc1cccc(NC(=O)NCCn2c(=O)oc3ccc(C)cc32)c1	.	-	-	.	-	-
Cn1c(SCC(=O)NC2CCCCC2)nnc1-c1ccncc1	-	-	-	-	-	-
CCc1nn2c(=O)cc(NC3CNC3)nc2s1	.	.	.	.	.	-
Oc1ccc(/C=N/N=C/c2ccc(O)cc2)cc1	-	-	-	-	-	-
CCCC1(c2ccccc2)NC(=O)N(CC(=O)N(C)Cc2c(F)cccc2Cl)C1=O (stereo unspecified)	24µM	-	-	-	-	25µM
Cc1nc(N2CCCC2)ncc1C(=O)N1CCN(c2ccccc2F)CC1	.	-	-	.	-	-
CCOC(=O)[C@H]1[C@H]2COc3ccc(Cl)cc3[C@@H]2N2C(=O)c3ccc(Cl)cc3NC(=O)[C@@]12C	-	-	-	-	-	-
COc1ccc(NC2=NC(=S)N(c3ccccc3C)C23CCCCC3)cc1	-	-	-	-	-	-
O=C(CCc1ccc(S(=O)(=O)N2CCOCC2)cc1)N/N=C/c1ccc(F)cc1F	-	-	-	-	-	-
COc1ccc(N2CCN(C(=O)c3cc4c(s3)CCCCC4)CC2)cc1	-	13µM	?	-	-	50µM
S=c1nc[nH]c2nc[nH]c12	-	35µM	-	-	?	4µM
CC1=C(C#N)C(=O)NC(=O)/C1=C\c1ccc(-c2ccc(C)cc2[N+](=O)[O-])o1	8.44µM	44.7µM	?	-74.9	?	31.6µM
COc1ccc(S(=O)(=O)NCC(c2ccco2)N2CCc3ccccc32)cc1 (stereo unspecified)	-	?	?	-	-	?
C/C(=N\NC(=O)c1c[nH]c2ccccc12)c1ccc(C)o1	-	-	-	.	-[0.501 µM]	-
O=C(O)c1cc(N=Nc2c(O)[nH]c3ccc([N+](=O)[O-])cc23)ccc1Cl	-	?	-	-73	-	-
COC1C=COC2(C)Oc3c(C)c(O)c4c(O)c(c(CN5CCN(C)CC5)c(O)c4c3C2=O)NC(=O)C(C)=CC=CC(C)C(O)C(C)C(O)C(C)C(OC(C)=O)C1C (stereo unspecified)	-	.	?	-	.	?
Nc1cc2c(cc1O)CCCC2	-	-	?	-	-	2.5µM
[O-]c1n[n+](-c2ccc(Cl)cc2)cc2ccccc12	3.4µM	-	-	-	-	14µM
O=S(=O)(N=C1C=CC(=NS(=O)(=O)c2ccccc2)c2ccccc21)c1ccccc1	?	.	.	-	.	.
O=C(CSc1nccn1-c1ccc(F)cc1)Nc1ccc(OC(F)(F)F)cc1	.	?	-	.	-	?
CCOc1ccccc1-c1nnc(SCC(=O)NC2CC2)n1CC	-	-	-	-	-	-
Cc1sc2nc3c(SC(C)C(=O)O)cc(C(=O)c4ccccc4O)cn3c(=O)c2c1C (stereo unspecified)	?	?	-	?	-	-
SMILES	PLK1 PBD inh	BAZ2B inh	HP1b chromo inh	PI5P4Ka inh	GCN5L2 inh	JMJD2A Tudor inh
Cn1nnnc1SCCCNCc1cccc(OCc2ccc(F)cc2)c1	.	-	-	.	-	-
Cc1ccc(C(C(=O)NCC2CCCO2)N(Cc2ccccc2)C(=O)c2ccc(-c3ccccc3)[nH]2)o1 (stereo unspecified)	-	40µM	-	-	?	?
COCCN=c1scc(-c2ccco2)n1/N=C/c1ccc(O)c(O)c1O	6.7µM	7.9µM	7.9µM	-85	20µM	32µM
COc1ccc2sc(N(CCCN(C)C)C(=O)c3ccc(S(=O)(=O)N(C)Cc4ccccc4)cc3)nc2c1	-	?	?	-	-	50µM
C=Cc1ccc(Cn2c(C)c(C(=O)NCc3cccc([N+](=O)[O-])c3)sc2=O)cc1	-	.	.	-	.	.
COc1ccccc1NC(=S)Nc1cccc2cnccc12	30µM	-	-	-	-	-
CC(=O)NC(CCS(C)(=O)=O)C(=O)Nc1nccs1 (stereo unspecified)	27µM	-	-	-	-	-[11.4 µM]
CC1=C([N+](=O)[O-])C(c2ccc3c(c2)OCO3)N(C)C(=O)N1C (stereo unspecified)	8.4µM	-	-	?	-	?
CN1/C(=C/C=C/c2n(C)c3cc([N+](=O)[O-])c([N+](=O)[O-])cc3[n+]2C)C(C)(C)c2ccccc21	-	.	.	?	.	.
COc1ccc(NS(=O)(=O)c2ccc(N3CCOCC3)c(NC(=O)c3ccc(F)cc3)c2)cc1	-	-	-	-	-	-
Cc1ccc2[nH]c(-c3cccc(N)c3)cc2c1	-	50µM	?	-	-	?
CCOc1ccc(C(=O)NCCCCNC(=O)c2ccc(OCC)cc2)cc1	-	-	-	-	35µM	-
C[C@@H]1CN[C@H](CCO)/C1=C\c1ccccc1	-	.	-	-	.	-
COc1c(C)cc(C(=O)C2CCCN(C(=O)c3snnc3C)C2)cc1C (stereo unspecified)	-	-	-	-	-	-
Nc1ccc(-c2nc3ccc(C(=O)O)cc3s2)cc1	-	-	-	-	28µM	-
CC(C)CN(C(=O)COC(=O)c1ccccn1)c1c(N)n(Cc2ccccc2)c(=O)[nH]c1=O	-	?	-	-	-	6.3µM
CC(C)C1C(C#N)=C(N)SC(N)=C1C#N	-	-	-	-	-	-
S=C(Nc1cccnc1)NC1CC2CCC1C2 (stereo unspecified)	-	71µM	-	-	-	-
CCCS(=O)(=O)N1CCN(Cc2ccco2)CC1	-	50µM	?	-	-	?
Cn1c(=O)c2sccc2n2c(CCC(=O)N3CCN(c4ccc(F)cc4)CC3)nnc12	.	-	-	.	-	-
COc1ccc(-c2nc(SCC(=O)Nc3ccc4c(c3)OCO4)c(-c3ccccc3)[nH]2)cc1	.	-	-	.	-	-
CCOC(=O)C1CCCN(C(=O)c2csc(-c3ccc4c(c3)CCO4)n2)C1 (stereo unspecified)	-	-	-	-	-	-

High-throughput results as filed in PubChem BioAssay.
